PubChem BioAssay AID1159580 (chemical genetic matrix, 2015)
“And” between values parts separate entries of the source, which are not always exact repeats. Identical values can stand only once. In all, about 5,500 compounds went through this assay and about 2,000 (36%) were called active. About 18% were inconclusive and are not listed. Rule as the data show it: active = normalized growth mostly below about 0.91 (no sharp cut-off); inconclusive = no clear call, values can overlap the other calls; inactive = mostly above about 0.92. This is one part of the list. A structure can be active in one record and inactive in another.

Assay: chemical genetic growth profiling, strain panel (AID 1159580);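 also: tested at 20 µM; growth read once vehicle control cultures reached saturation at 30 °C; 1 = growth at the plate median or of vehicle wells; lower values mean less growth of the strain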
Conditions: S. cerevisiae deletion strains, growth OD

Measured: normalized growth

O=c1c(O)c(-c2ccc(O)c(O)c2)oc2cc(O)cc(O)c12
0.773 (active) and 0.993 (inactive): locus YJL095W, strain BCK1, stronger effect = lower value
0.542 (active) and 0.965 (inactive): locus YGR229C, strain SMI1, stronger effect = lower value
active: locus YAL021C, strain ccr4, stronger effect = lower value 0.659 | locus YAL026C, strain drs2, stronger effect = lower value 0.782 | locus YBL061C, strain skt5, stronger effect = lower value 0.832 | locus YBR023C, strain chs3, stronger effect = lower value 0.778 | locus YBR231C, strain swc5, stronger effect = lower value 0.767 | locus YBR279W, strain paf1, stronger effect = lower value 0.848 | locus YCL011C, strain gbp2, stronger effect = lower value 0.847 | locus YCL016C, strain dcc1, stronger effect = lower value 0.877 | locus YCL069W, strain vba3, stronger effect = lower value 0.92 | locus YDR069C, strain doa4, stronger effect = lower value 0.728 | locus YDR297W, strain sur2, stronger effect = lower value 0.899 | locus YDR334W, strain swr1, stronger effect = lower value 0.855 | locus YDR335W, strain msn5, stronger effect = lower value 0.828 | locus YEL003W, strain gim4, stronger effect = lower value 0.879 | locus YEL037C, strain rad23, stronger effect = lower value 0.885 | locus YER015W, strain faa2, stronger effect = lower value 0.817 | locus YER016W, strain bim1, stronger effect = lower value 0.911 | locus YER111C, strain swi4, stronger effect = lower value 0.895 | locus YFR010W, strain ubp6, stronger effect = lower value 0.9 | locus YGL086W, strain mad1, stronger effect = lower value 0.915 | locus YGL173C, strain kem1, stronger effect = lower value 0.826 | locus YGL253W, strain hxk2, stronger effect = lower value 0.83 | locus YHR013C, strain ard1, stronger effect = lower value 0.796 | locus YHR027C, strain rpn1, stronger effect = lower value 0.807 | locus YHR142W, strain chs7, stronger effect = lower value 0.735 | locus YJL095W, strain BCK1 (second series), stronger effect = lower value 0.858 | locus YJL164C, strain tpk1, stronger effect = lower value 0.868
inactive: locus YAL013W, strain DEP1, stronger effect = lower value 0.973 and 0.979 | locus YAL030W, strain snc1, stronger effect = lower value 0.94 | locus YAL040C, strain CLN3, stronger effect = lower value 1.07 | locus YBR009C, strain hhf1, stronger effect = lower value 0.919 | locus YBR021W, strain FUR4, stronger effect = lower value 0.992 | locus YBR171W, strain sec66, stronger effect = lower value 0.997 | locus YBR229C, strain ROT2, stronger effect = lower value 0.993 | locus YCL029C, strain bik1, stronger effect = lower value 0.982 | locus YCL061C, strain MRC1 (second series), stronger effect = lower value 0.996 | locus YCR088W, strain abp1, stronger effect = lower value 0.993 | locus YDL005C, strain med2, stronger effect = lower value 0.992 | locus YDL035C, strain GPR1, stronger effect = lower value 0.906 | locus YDL040C, strain nat1, stronger effect = lower value 0.974 | locus YDL074C, strain BRE1, stronger effect = lower value 0.848 | locus YDL101C, strain DUN1, stronger effect = lower value 0.98 | locus YDL134C, strain PPH21, stronger effect = lower value 0.932 | locus YDL185W, strain tfp1, stronger effect = lower value 1.01 | locus YDL192W, strain arf1, stronger effect = lower value 0.958 | locus YDR001C, strain nth1, stronger effect = lower value 0.988 | locus YDR101C, strain arx1, stronger effect = lower value 1.02 | locus YDR137W, strain rgp1, stronger effect = lower value 0.897 | locus YDR150W, strain NUM1, stronger effect = lower value 0.978 | locus YDR159W, strain sac3, stronger effect = lower value 0.974 | locus YDR162C, strain NBP2, stronger effect = lower value 0.908 | locus YDR195W, strain ref2 1.04 | locus YDR318W, strain mcm21, stronger effect = lower value 0.967 | locus YDR363W, strain ESC2, stronger effect = lower value 1.01 | locus YDR388W, stronger effect = lower value 0.943 | locus YDR392W, strain spt3, stronger effect = lower value 0.781 | locus YDR502C, strain sam2, stronger effect = lower value 0.955 | locus YEL061C, strain CIN8 (second series), stronger effect = lower value 0.963 | locus YEL061C, strain CIN8, stronger effect = lower value 0.946 | locus YER002W, strain NOP16, stronger effect = lower value 1 | locus YER110C, stronger effect = lower value 1.04 | locus YER155C, strain BEM2 (second series), stronger effect = lower value 0.899 | locus YER155C, strain BEM2, stronger effect = lower value 1.02 | locus YER167W, strain BCK2, stronger effect = lower value 0.976 | locus YGL078C, strain dbp3, stronger effect = lower value 0.999 | locus YGL167C, strain pmr1, stronger effect = lower value 0.977 | locus YGL227W, strain vid30, stronger effect = lower value 1 | locus YGL240W, strain doc1, stronger effect = lower value 0.997 | locus YGL248W, strain PDE1, stronger effect = lower value 0.928 | locus YGR078C, strain PAC10, stronger effect = lower value 0.887 and 0.991 | locus YGR135W, strain pre9, stronger effect = lower value 0.91 | locus YGR252W, strain gcn5, stronger effect = lower value 0.804 | locus YHR030C, strain SLT2, stronger effect = lower value 0.951 and 0.997 | locus YHR079C, strain IRE1 (second series), stronger effect = lower value 1.02 | locus YHR079C, strain IRE1, stronger effect = lower value 0.981 | locus YHR094C, strain hxt1, stronger effect = lower value 1.04 | locus YHR129C, strain ARP1, stronger effect = lower value 0.926 | locus YHR200W, strain rpn10, stronger effect = lower value 0.941 | locus YIL066C, strain RNR3, stronger effect = lower value 0.882 | locus YIL073C, strain SPO22, stronger effect = lower value 0.854 | locus YIL125W, strain kgd1, stronger effect = lower value 1 | locus YIR030C, strain dcg1, stronger effect = lower value 1.03 | locus YJL092W, strain hpr5, stronger effect = lower value 0.955 | locus YJL115W, strain asf1, stronger effect = lower value 0.962 | locus YJL129C, strain trk1, stronger effect = lower value 0.913 | locus YJL134W, strain LCB3, stronger effect = lower value 0.988 | locus YJL154C, strain vps35, stronger effect = lower value 0.985 | locus YJL166W, strain qcr8, stronger effect = lower value 0.913 | locus YJL168C, strain set2, stronger effect = lower value 1.02 | locus YJL187C, strain SWE1 (second series), stronger effect = lower value 0.895 | locus YJR043C, strain POL32, stronger effect = lower value 0.905 | locus YJR066W, strain TOR1, stronger effect = lower value 0.931 | locus YJR075W, strain HOC1, stronger effect = lower value 0.982 and 0.99
